C2C12 statin = suppressors of statin myotoxicity in C2C12 myotubes, primary screen, cell-based, single point, plate reader; C2C12 myotubes + simvastatin, ATP luminescence, 48 h; scaled: DMSO 0, geranylgeraniol control 100; rescue of ATP level, % at 7.49 µM; 0.78% of 330,000 active;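 active means mean ATP rescue above about 67%, or every replicate alone reaching that limit, limit read from the data, passing the limit was not always enough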;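 further: myotubes were challenged with 10 µM simvastatin during compound exposure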
EWS-Fli inh = EWS/Fli-driven NR0B1 reporter inhibitors, primary screen, A673 cells, NR0B1 luciferase, luminescence, MLPCN library | viability-normalised | inhibition, % at 12.6 µM | 0.67% of 350,000 active;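 active means mean inhibition of at least 50% after viability correction, with every replicate also passing that limit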;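 further: firefly luciferase signal divided by Alamar Blue viability fluorescence both relative to DMSO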
INS-1E GSIS act = GLuc luminescence reporter in INS-1E cells, primary screen for activators of glucose-dependent secretion of insulin | INS-1E GLuc reporter insulin secretion, 2-3 h | activation, % at 16.6 µM | 0.61% of 370,000 active;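 active means lowest replicate activation of at least 40%, so every replicate reaches that level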;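 further: 0% = median of neutral control wells and 100% = median of IBMX positive control wells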
PAX8 reporter = inhibitors of PAX8-driven TPO luciferase reporter, primary screen, RMG-I cells, single concentration. SteadyGlo, 24 h. AID 652154, 2013. 1.2% of 360,000 active. inhibition, % at 12.6 µM;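 active means mean replicate inhibition at least 60% with every replicate also reaching 60%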;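 further: luciferase light reporting Pax8 driven TPO promoter activity; plate controls were median of neutral control wells for no effect and mitoxantrone controls for full effect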
HIV Env fusion = inhibitors of HIV-1 Env-driven cell-cell fusion, primary screen, HeLa-JRFL effector, CEM21 target cells, luciferase; inhibition, % at 12.3 µM; 1.1% of 360,000 active;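 active means mean replicate inhibition score of at least 50 and every replicate individually at or above 50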;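 further: 0% = plate neutral controls and 100% = maraviroc near 300 nM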
miR-122 sensor = miR-122 Renilla sensor signal increase in Huh7, primary screen, miR-122 inhibitor project, cell-based, single point, plate reader | activation (reporter increase), % at 12.5 µM | 0.3% of 340,000 active | AID 602342, 2012 | Huh7 miR-122 Renilla luciferase sensor, 48 h; neutral wells = 0, positive control = 100;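 active means mean replicate activation score at least 90 and every replicate individually at or above 90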;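 further: higher luciferase means less miR-122 activity so hits act as miR-122 inhibitors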
The depositor's hits bear a star; x = no result shown; [ ] = dose if it differs, or a comment. Sampled rows, rich in hits. Any-hit rate of the full collection: about 3.1%.

SMILES | C2C12 statin | EWS-Fli inh | INS-1E GSIS act | PAX8 reporter | HIV Env fusion | miR-122 sensor
CCOc1ncccc1C(=O)OCC(=O)NCCc1ccc(S(N)(=O)=O)cc1 | 3 | 6 | 40* | -2 | 9 | x
O=[N+]([O-])c1cccc(COc2ccccc2CN2CCCCC2)c1 | -8 | 6 | 56* | 1 | -99 | 2
COc1ccc(NC(C)=O)cc1S(=O)(=O)Nc1ccc(S(=O)(=O)N2CCCCC2)cc1 | 0 | -3 | 7 | x | -3 | 126*
CCOc1ccc(N(CC(=O)Nc2ccccc2OCC)S(=O)(=O)c2c(C)noc2C)cc1 | -4 | 42 | -14 | 80* | 46 | 86
Cc1cc(C)c(C#N)c(SCc2nnc(-c3ccccc3)o2)n1 | -2 | 78* | 21 | 17 | -97 | -5
O=C(C[C@H]1C=C[C@@H](NS(=O)(=O)c2ccc(F)cc2)[C@@H](CO)O1)N1CCC(Cc2ccccc2)CC1 | 13 | 17 | -26 | 14 | 24[16.7 µM] | x
C[C@@H]1CCCCO[C@H](CN(C)C(=O)Nc2ccc3c(c2)OCO3)[C@H](C)CN([C@@H](C)CO)C(=O)c2cc(NC(=O)CCCN(C)C)ccc2O1 | x | -5 | 0 | -3 | -12[16.7 µM] | 3[16.7 µM]
C/C=C/c1ccc2c(c1)O[C@H](CN(C)C(=O)C1CCCCC1)[C@H](C)CN([C@@H](C)CO)S2(=O)=O | 1 | -8 | -24 | -7 | 31[16.7 µM] | x
Cc1ccc(SCCSc2nc(N)cc(=O)[nH]2)cc1 | 7 | -3 | 23 | -1 | 35 | -5
CCOc1ccc(N2C(=O)CSC23CCCCC3)cc1 | 96* | x | x | x | x | 2
CCOCCCNC(=O)/C(C#N)=C/c1ccc(Cl)c([N+](=O)[O-])c1 | -5 | 65* | -24 | -3 | -36 | 3
CC(C)NC(=O)Nc1ccc2c(c1)C(=O)N([C@@H](C)CO)C[C@@H](C)[C@@H](CN(C)S(=O)(=O)c1cccs1)OCCCC[C@@H](C)O2 | x | 0 | -16 | -13 | 14[16.7 µM] | 17[16.7 µM]
CCOC(=O)c1c(NC(=O)C(NCCN(C)C)c2ccccc2)sc2c1CCCC2 (configuration not stated) | -22 | 59* | -16 | 38 | -2 | -6
CCCCOc1ccc(SCCCN2CCOCC2)cc1 | -8 | 2 | 58* | 3 | 18 | 5
C[C@@H](NC(=O)C[C@@H]1C[C@@H]2c3cc(NC(=O)Nc4ccccc4F)ccc3O[C@@H]2[C@@H](CO)O1)c1ccccc1 | -2 | -4 | 105* | 8 | 15[16.7 µM] | 5[16.7 µM]
O=C(CCCSc1nc2ccccc2[nH]1)N1CCN(c2ccccc2)CC1 | -12 | x | x | x | 30 | -3
CC1(C)CC(=O)C2=C(C1)N=C1c3ccccc3C(=O)C1C2c1ccc(Cl)cc1 (configuration not stated) | x | x | x | x | x | 4
CCCCn1c(N)c(N(CC(C)C)C(=O)c2ccc(S(=O)(=O)N(CC)c3ccccc3)cc2)c(=O)[nH]c1=O | -3 | -6 | 6 | -10 | 102* | -2
Cc1nn(C)cc1/C=N/n1nnnc1N | 107* | x | x | 5 | -86 | -4
CC(=O)Nc1nc(C)nc(-c2ccccc2OC(C)=O)n1 | -3 | -15 | 45* | x | x | x
O=C(C[C@H]1C[C@@H]2c3cc(NC(=O)Nc4ccccc4)ccc3O[C@@H]2[C@H](CO)O1)NCc1ccccn1 | 4 | -6 | 2 | -6 | 0[16.7 µM] | 5[16.7 µM]
C[C@@H]1CN([C@@H](C)CO)C(=O)Cc2cc(NS(=O)(=O)c3ccc(F)cc3)ccc2O[C@H]1CN(C)Cc1ccc(Cl)c(Cl)c1 | 57 | 23 | 196 | 93* | 100*[16.7 µM] | 25[16.7 µM]
C[C@H](C(=O)N(C)C[C@H]1OCc2ccccc2-c2ccccc2C(=O)N([C@@H](C)CO)C[C@H]1C)c1ccccc1 | 6 | 2 | 1 | 13 | 21[16.7 µM] | x
C[C@H](NC(=O)C[C@H]1C[C@@H]2c3cc(NS(=O)(=O)c4ccc(F)cc4)ccc3O[C@@H]2[C@H](CO)O1)c1ccccc1 | 4 | -6 | -6 | -14 | -11[16.7 µM] | 1[16.7 µM]
Cc1ccc(S(=O)(=O)Nc2ccc3c(c2)C(=O)N([C@H](C)CO)C[C@@H](C)[C@H](CN(C)C(=O)Nc2ccc(F)cc2)OCCCC[C@@H](C)O3)cc1 | x | 12 | -7 | 61* | -30[16.7 µM] | -10[16.7 µM]
Cc1nn(-c2ccccc2)c(Cl)c1/C=N/O | x | -8 | 13 | -16 | -20 | x
O=[N+]([O-])c1ccc(O)c(/C=N/Nc2nn[nH]n2)c1 | 1 | 6 | 6 | 3 | 12 | -8
COC/C=C/C1=CC2=CC(=O)C(C)(OC(=O)c3cnc4ccccc4n3)C(=O)C2=CN1Cc1ccc(OC)cc1 (configuration not stated) | x | -7 | 5 | -7 | 9 | -3
